Bioassay records deposited in PubChem BioAssay by several laboratories.
This is a sample that favours compounds with a hit; in the whole collection about 2.4% have one here.
APOBEC3G inh: inhibitors of human APOBEC3G DNA deaminase | recombinant A3G, ssDNA deamination FAM/TAMRA fluorescence | 330,000 compounds, 0.28% hits | inhibition, % at 20 µM | Q9HC16 | AID 493012;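 active = inhibition of at least 40% at 20 µM, with no more than 30% in the related APOBEC3A deaminase screen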;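 note: plate controls were DMSO wells with A3G for no effect and wells lacking A3G enzyme for full effect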
PfM18AAP inh-1: PfM18AAP enzyme inhibition. recombinant PfM18AAP, H-Glu-NHMec fluorogenic cleavage. inhibition, % at 7.35 µM. 290,000 compounds, 1.2% hits. AID 1822;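 active = inhibition above the campaign mean inhibition over all tested compounds plus 3 SD, cut at about 28% in these data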;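 note: 0% = plate median of test compound wells and 100% = 2 mM ZnCl2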
Yeast superoxide: caloric restriction mimetics inhibiting age-related superoxide in yeast; S. cerevisiae aged cells, superoxide DHE fluorescence; active compounds read low; superoxide response (% of plate mean), % at 10 µM; 330,000 compounds, 0.18% hits; AID 2690;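 active = superoxide response under a set limit, about three screen SD below normal, cut at about 65% in these data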;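 note: yeast aged for seven days with compound at 30 °C before DHE staining; 100% = average MFI of all compound-treated wells on the plate with controls excluded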
APOBEC3A inh: blocks human APOBEC3A ssDNA deamination. 330,000 compounds, 0.41% hits. inhibition, % at 20 µM. P31941. AID 493011. recombinant A3A, FAM/TAMRA ssDNA deamination fluorescence;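 active = at least 40% inhibition at 20 µM here, with at most 30% in a related deaminase screen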;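 note: plate controls were A3A with DMSO for no effect and wells lacking A3A enzyme for full effect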
Target sequence (P31941 whole entry, looked up): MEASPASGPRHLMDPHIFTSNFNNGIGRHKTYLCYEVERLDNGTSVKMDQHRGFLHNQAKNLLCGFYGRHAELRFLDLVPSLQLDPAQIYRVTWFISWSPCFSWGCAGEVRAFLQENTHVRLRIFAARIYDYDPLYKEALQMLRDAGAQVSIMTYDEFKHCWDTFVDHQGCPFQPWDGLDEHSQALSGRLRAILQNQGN
PfG6PD inh: PfG6PD (Plasmodium falciparum) enzyme inhibition | inhibition, % at 20 µM | PfGluPho enzyme, NADPH resazurin-diaphorase fluorescence | 350,000 compounds, 0.78% hits;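 active = inhibition reaching at least a set limit at 20 µM in the primary screen, cut at about 59% in these data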;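 note: 0% = DMSO wells with substrate and 100% = DMSO wells lacking glucose-6-phosphate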
PfM18AAP inh-2: confirmation of Plasmodium falciparum M18 aspartyl aminopeptidase inhibitors; AID 2170; inhibition, % at 7.35 µM; 2,400 compounds, 28% hits; recombinant PfM18AAP, H-Glu-NHMec fluorogenic cleavage; shares compounds with PfM18AAP inh-1;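 active = mean inhibition over replicate wells above the hit cutoff set for the earlier primary screen, cut at about 29% in these data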;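 note: 0% = median of test compound wells and 100% = 2 mM ZnCl2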
CTSL1 confirm: Cathepsin L (human) inhibition, confirmation; purified cathepsin L1, Z-Leu-Arg-MCA fluorescence; 2,400 tested, under 10 active; shares compounds with PfM18AAP inh-1; AID 2178; inhibition, % at 5.96 µM;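 active = average inhibition across replicates above the hit cutoff set in the earlier primary screen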;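 note: 0% = median of test compound wells and 100% = Z-Phe-Ala-diazomethylketone 1 µM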
Target sequence (P07711 whole entry, looked up): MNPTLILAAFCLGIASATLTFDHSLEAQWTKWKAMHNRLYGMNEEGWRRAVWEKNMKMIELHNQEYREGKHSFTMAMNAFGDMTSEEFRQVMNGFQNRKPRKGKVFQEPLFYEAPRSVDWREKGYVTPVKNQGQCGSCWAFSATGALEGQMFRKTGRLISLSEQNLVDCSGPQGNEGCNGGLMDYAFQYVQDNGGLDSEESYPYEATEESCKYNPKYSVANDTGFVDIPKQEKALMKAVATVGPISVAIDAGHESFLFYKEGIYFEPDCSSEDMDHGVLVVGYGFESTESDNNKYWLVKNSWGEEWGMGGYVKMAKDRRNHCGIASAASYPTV
Numbers without * were called inactive; . = not tested or not shown.

SMILES | APOBEC3G inh | PfM18AAP inh-1 | Yeast superoxide | APOBEC3A inh | PfG6PD inh | PfM18AAP inh-2 | CTSL1 confirm
O=C(CNC(=O)C1COc2ccccc2O1)N/N=C\c1ccc(Br)cc1 (stereo unspecified) | -8 | 6 | 106 | -3 | -3 | . | .
Cc1ccc2oc(=O)c(/C=C(\O)c3ccco3)nc2c1 | -8 | 50* | 95 | -6 | 6 | 21 | 4
COc1ccc2c(-c3ccccc3)cc(N3CCOCC3)nc2c1 | -9 | 50* | 89 | -4 | 11 | -44 | 6
Oc1cccc(/C=N/N=C/c2cccc(O)c2O)c1O | -2 | 42* | 107 | -5 | 32 | 7 | -1
CN(C)/N=C/c1ccc([N+](=O)[O-])cc1[N+](=O)[O-] | 7 | 34* | 90 | 6 | 28 | -20 | 2
O=C(NNc1nc2cc3c(cc2s1)OCO3)c1ccc(F)cc1 | -12 | 42* | 87 | -2 | 49 | 6 | -2
O=C(Nc1ccc(F)c(Cl)c1)Nn1cnnc1 | 2 | 76* | 102 | 1 | . | 60* | -1
O=C1N=C(N2CCCCC2)SC1=C1CCCC1 | -1 | 0 | 112 | 2 | -1 | . | .
Cc1ccc(-n2nc3ccc(N)cc3n2)cc1C | -2 | 10 | 110 | -1 | -8 | . | .
FC(F)(F)c1cnc(Sc2ncn[nH]2)c(Cl)c1 | -2 | 92* | 99 | 1 | 5 | 83* | -4
CCOC(=O)NC1(NCC(C)C)Oc2ccccc2O1 | -2 | 66* | 94 | 0 | 8 | 34* | 1
CCOC(=O)NC1(NC2CCCCC2)Oc2ccccc2O1 | -2 | 55* | 101 | 1 | 37 | 35* | 0
COCCCn1c(=O)c2ccccc2n(Cc2ccccc2)c1=O | -4 | 7 | 94 | -5 | 3 | . | .
COc1ccc(C(O)(C(=O)NNc2ccc(C)cc2)c2cccs2)cc1 (stereo unspecified) | 3 | 42* | 100 | 3 | 7 | -47 | -1
Cn1c(=O)[nH]c(=O)c2c1[nH]c(=S)n2Cc1ccc(Cl)cc1 | 16 | 48* | 106 | -4 | 51 | 16 | 3
CNC(=O)N(O)C1N(C)C(=O)N(CC(=O)OC)C1(C)C (stereo unspecified) | -6 | 37* | 97 | -3 | -1 | -23 | 1
CC(C)(C)c1nnc(NC(=O)c2ccc3c(c2)OCO3)s1 | 28 | 43* | 108 | 2 | 105* | 23 | -3
CC1(C2CC2)NC(=O)N(CC(=O)NCC(=O)Nc2ccc(F)c(F)c2F)C1=O (stereo unspecified) | -7 | . | 107 | -2 | 5 | . | .
COc1ccc(-n2c(N)c(C(=O)NCC3CCCO3)sc2=S)cc1 (stereo unspecified) | -7 | 2 | 137 | -8 | 18 | . | .
c1ccc(-c2nnc3oc(-c4cccs4)nn23)cc1 | . | . | . | . | 0 | . | .
COc1cc2cc(NC(C)=O)cc(NCc3ccccc3)c2cc1OC | -1 | 16 | 111 | -2 | 49 | . | .
Oc1ccc(/C=N/N(Cc2ccccc2)c2ccccc2)c(O)c1O | . | 50* | . | . | 23 | -19 | -2
O=C1C=C(Nc2ccc(Cl)cc2)CC(c2ccco2)C1 (stereo unspecified) | -5 | 10 | 102 | 1 | 9 | . | .
CC1=CC(C)(C)N(C(=O)CSc2ncn[nH]2)c2ccc(C)cc21 | -10 | 56* | 96 | -5 | -6 | -31 | 4
CC[n+]1c(/C=C/C=C/N(C(C)=O)c2ccccc2)sc2cc(OC)ccc21 | . | 43* | 106 | . | 27 | -36 | 1
SMILES | APOBEC3G inh | PfM18AAP inh-1 | Yeast superoxide | APOBEC3A inh | PfG6PD inh | PfM18AAP inh-2 | CTSL1 confirm
COc1cccc(C(=O)OCC(=O)c2ccc(Br)s2)c1OC | 1 | . | 130 | -2 | 6 | . | .
O=C(CNc1ccc2c(c1)OCO2)N/N=C\c1cn(Cc2ccc(F)cc2)c2ccccc12 | . | 23 | . | . | . | . | .
CO/N=C(\C(=O)O)c1csc(NN=C(C)C)n1 | -9 | 41* | 95 | -3 | 11 | -16 | -4
COc1cc(/C=C2/SC(=S)N(CCC(=O)Nc3cccnc3)C2=O)cc(OC)c1OC | . | . | . | . | -4 | . | .
C/C(=N\NC(=O)c1cccc(S(=O)(=O)N2CCOCC2)c1)c1ccc(OCC(=O)N(C)C)cc1 | -1 | . | 104 | -3 | 3 | . | .
CC(=O)Nc1ccccc1O | -7 | 1 | 99 | 0 | -1 | . | .
Cc1ccc(C(=O)N/N=C\c2ccc(-c3ccc([N+](=O)[O-])cc3)o2)cn1 | -4 | 12 | 98 | 1 | -7 | . | .
O=[N+]([O-])c1cccc(/C=N/n2c(C3CCCCC3)n[nH]c2=S)c1 | 9 | 8 | 102 | -7 | 15 | . | .
O=C(O)c1ncc(Cl)c(Cl)c1Cl | -4 | -5 | 102 | -4 | 12 | . | .
O=C(Nc1ccnn1C1CCN(Cc2ccccc2OC(F)F)CC1)c1cccnc1 | -1 | 2 | 92 | -2 | -6 | . | .
CN(C)c1ccc(C(=S)NC2CCCCC2)cc1 | 27 | 33* | 93 | 0 | 58 | 5 | 2
CCCCc1cc(=O)oc2cc(OC(C)C(=O)NCCN3CCOCC3)c(Cl)cc12 (stereo unspecified) | -10 | 0 | 106 | -15 | -6 | . | .
Cc1c(-c2cccc(Cl)c2)nc2ccccc2c1C(=O)NC1CC1 | -3 | -6 | 93 | 1 | -13 | . | .
CNC(=S)NNC(=O)c1cccs1 | 2 | 38* | 102 | 0 | -10 | 14 | 1
CC1(C)Cc2c(c(N3CCOCC3)nc3sc(C(=O)Nc4cccc(Cl)c4)c(N)c23)CO1 | 21 | 41* | 98 | -5 | 42 | 14 | 9
Cc1ccc(S(=O)(=O)N2CCC(C(=O)Nc3ccc(S(=O)(=O)N4CCOCC4)cc3)CC2)cc1 | . | . | . | . | 10 | . | .
CCc1ccc(N(C)S(=O)(=O)c2ccc3[nH]cc(C(=O)NCCN4CCOCC4)c(=O)c3c2)cc1 | -2 | -2 | 109 | 0 | -10 | . | .
CC(=O)c1ccc(NS(=O)(=O)c2cccc(C(=O)Nc3ccccc3C(=O)O)c2)cc1 | -5 | 3 | 102 | -6 | -5 | . | .
Cc1cc(C)cc(Nc2ccc(C(=O)O)cc2N)c1 | -2 | 41* | 111 | 1 | -36 | -21 | -3
O=C(O)c1ccc(O)c(O)c1 | -5 | 79* | 94 | 3 | 1 | 65* | -6
COc1ccc(Cl)cc1NC(=O)NCC1CCN(Cc2cc(C)ccc2C)CC1 | -5 | -15 | 104 | 3 | 11 | . | .
Cc1ccc(/C=N/Nc2nncn2N)cc1 | -9 | 40* | 92 | -6 | 56 | -17 | 1
O=C(Nc1ncn[nH]1)c1ccccc1Br | -10 | 38* | 94 | -1 | -4 | 44* | -4
CC1CCC(NC(=O)CSc2nncs2)CC1 (stereo unspecified) | -6 | . | 95 | -2 | 5 | . | .
C=CCN1c2ccccc2[C@]23C[C@@H](C(=O)OC)N(C(=O)c4cccs4)C2=NC(C(=O)OC)=C(C(=O)OC)[C@H]13 | -6 | . | 93 | -2 | 0 | . | .
